The source of these data is PubChem BioAssay (NCI).

Compounds without any hit were thinned out: in the full panel of roughly 83,000, 20% have a hit.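 Plates (96-well) were seeded with cells, treated with compound at one concentration, and incubated for 48 hours before percent growth was determined.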 Unmarked numbers belong to inactive results. Calls of active or inactive are those of the source. Rule for the calls: active = growth percent below 10; inactive = the rest.

Among the test systems are DU-145 prostate; K-562 leukemia; MALME-3M melanoma; MDA-MB-231 breast; RXF 393 renal; SF-268 CNS; SF-539 CNS; UACC-257 melanoma; M14 melanoma; HCT-15 colon; HT29 colon; SNB-75 CNS; SNB-19 CNS; PC-3 prostate; SK-MEL-5 melanoma; UACC-62 melanoma; SK-MEL-28 melanoma; SF-295 CNS; U251 CNS; LOX IMVI melanoma.
What all share (test): NCI-60 one-dose screen, 48 h (100 = growth as untreated, 0 = no growth, -100 = all killed)
Common to all, as to conditions: 10 µM

`CSc1ccc(-c2cc(-c3ccc(NC(=O)CCCN4CCCC4)cc3)nc(-c3ccc(NC(=O)CCCN4CCCC4)cc3)c2)cc1`: the growth in the experiment with DU-145 prostate was 104%; in the experiment on K-562 leukemia, -36.4% (active); in the experiment on MALME-3M melanoma, 88.4%; with MDA-MB-231 breast, -4.05% (active); with RXF 393 renal, 51.1%; in the experiment on SF-268 CNS it was 48.6%. Moreover, the growth is 75.7% in the experiment with SF-539 CNS; 95.3% in the experiment with UACC-257 melanoma; 88.4% with M14 melanoma; 88.6% in the experiment with HCT-15 colon; 21.9% in the experiment on HT29 colon; 45.2% in the experiment with SNB-75 CNS. Besides, the growth was 49.2% in the experiment on SNB-19 CNS; 40.8% in the experiment with PC-3 prostate; 91.8% in the experiment with SK-MEL-5 melanoma; 93.4% in the experiment on UACC-62 melanoma; 94.7% with SK-MEL-28 melanoma.
With `O=S(=O)(NCCCNc1nccc(-c2cn(-c3ccccc3)nc2-c2ccc(Cl)c(O)c2)n1)c1ccccc1`, the growth in the experiment on DU-145 prostate was 81.4%; in the experiment on K-562 leukemia, 65%; in the experiment with MALME-3M melanoma it was 125%; in the experiment on MDA-MB-231 breast, 71.6%; with RXF 393 renal, 74.2%; in the experiment with SF-268 CNS, 68.5%. The growth in the experiment with SF-295 CNS is 63.2%; with SF-539 CNS it was 88.9%; in the experiment on M14 melanoma, 60.7%; in the experiment with HCT-15 colon it was 51.3%; in the experiment with HT29 colon, 60.5%; in the experiment with SNB-75 CNS, 80.5%. Further, the growth in the experiment with SNB-19 CNS is 86.1%; in the experiment on U251 CNS, 59.4%; in the experiment with SK-MEL-5 melanoma, 46.1%; with UACC-62 melanoma it was 59.1%; in the experiment on LOX IMVI melanoma, 63.1%; in the experiment with SK-MEL-28 melanoma it was 84.5%.
With `COc1ccc2nc(Cl)c(Cn3nnc(Cc4ccccc4)n3)cc2c1`, the growth is 61.6% in the experiment with DU-145 prostate; 32.9% with K-562 leukemia; 34.4% in the experiment on MALME-3M melanoma; 50.7% in the experiment on MDA-MB-231 breast; 60.2% in the experiment on RXF 393 renal; 51.5% with SF-268 CNS. The growth with SF-295 CNS was 37.4%; in the experiment with SF-539 CNS it was 67.5%; in the experiment with M14 melanoma it was 30.3%; in the experiment on HCT-15 colon it was 36.5%; in the experiment with HT29 colon it was 27.4%; in the experiment with SNB-75 CNS, 57.1%. Moreover, the growth is 58% in the experiment on SNB-19 CNS; 53.2% with U251 CNS; -47.2% (active) in the experiment on SK-MEL-5 melanoma; 35.1% in the experiment on UACC-62 melanoma; 42.9% in the experiment with LOX IMVI melanoma; 47.5% with SK-MEL-28 melanoma.
Consider `Cn1c2ccccc2c2c3[nH][nH]c(=O)c3c3c4ccccc4[nH]c3c21`, for which the growth in the experiment with DU-145 prostate is 10.5%; with K-562 leukemia, 32.3%; in the experiment with MALME-3M melanoma, 92.3%; in the experiment on MDA-MB-231 breast it was 19.8%; in the experiment on RXF 393 renal, -36.7% (active); in the experiment on SF-268 CNS, 25%. Besides, the growth was 81.3% in the experiment with SF-295 CNS; -20.8% (active) in the experiment on SF-539 CNS; 17.4% in the experiment on M14 melanoma; 19.7% in the experiment with HCT-15 colon; 43.3% with HT29 colon; 37.2% with SNB-75 CNS. Besides, the growth with SNB-19 CNS is 32.5%; with U251 CNS, 22.7%; in the experiment on SK-MEL-5 melanoma it was -18.1% (active); in the experiment with UACC-62 melanoma, -5.51% (active); in the experiment on SK-MEL-28 melanoma, 29.3%.
Regarding `COc1ccc(-c2cc(-c3cc(OC)ccc3OC)nc(N)c2C#N)cc1`, the growth is 96.2% in the experiment with DU-145 prostate; 89.5% in the experiment on K-562 leukemia; 36.9% with MALME-3M melanoma; 56.3% in the experiment with MDA-MB-231 breast; 70.5% in the experiment on RXF 393 renal; 40.1% in the experiment on SF-268 CNS. Besides, the growth with SF-295 CNS is 64.7%; in the experiment on SF-539 CNS, 57.8%; in the experiment with M14 melanoma, 79.8%; in the experiment on HCT-15 colon, 51.2%; in the experiment on HT29 colon, 60.7%; in the experiment on SNB-75 CNS, 16.3%. The growth with SNB-19 CNS was 48.8%; in the experiment with SK-MEL-5 melanoma, 63%; with UACC-62 melanoma, 42.3%; in the experiment with SK-MEL-28 melanoma, 88.5%.
Take `Cc1ccc(-c2c3c(N)nc(-c4cccnc4)nc3nc3c2c(C)nn3-c2ccccc2)cc1`: the growth with DU-145 prostate is 98.1%; in the experiment on K-562 leukemia, 86.7%; in the experiment on MALME-3M melanoma, 91.9%; with MDA-MB-231 breast, 75.9%; in the experiment on RXF 393 renal it was 79%; in the experiment with SF-268 CNS it was 80.7%. For the same compound, the growth in the experiment with SF-295 CNS is 96.1%; in the experiment with SF-539 CNS, 45.8%; in the experiment on M14 melanoma it was 97.3%; with HCT-15 colon it was 84.4%; with HT29 colon it was 77.3%; with SNB-75 CNS, -0.959% (active). In addition, the growth in the experiment with SNB-19 CNS was 99.1%; in the experiment with PC-3 prostate, 69.3%; with SK-MEL-5 melanoma it was 76.1%; with UACC-62 melanoma, 82.2%; with LOX IMVI melanoma it was 80.9%; with SK-MEL-28 melanoma, 68.2%.
In the case of `CN1CCc2c(sc3nc4n(-c5ccc(Cl)cc5)cnn4c(=O)c23)C1`, the growth was 110% with DU-145 prostate; 106% in the experiment on K-562 leukemia; 97% in the experiment on MALME-3M melanoma; 98.7% in the experiment on MDA-MB-231 breast; 122% with RXF 393 renal; 95.6% with SF-268 CNS. Besides, the growth in the experiment on SF-295 CNS is 102%; in the experiment with SF-539 CNS it was 106%; in the experiment with M14 melanoma, 96.8%; with HCT-15 colon, 104%; in the experiment on HT29 colon, 91.1%; in the experiment on SNB-75 CNS, 94.2%. Moreover, the growth with SNB-19 CNS was 107%; in the experiment with U251 CNS, 104%; in the experiment with SK-MEL-5 melanoma, 109%; in the experiment with LOX IMVI melanoma, 97.6%; in the experiment on SK-MEL-28 melanoma, 116%.
As to `COc1cc2c3c(n(C4CCN(C)CC4)c(=O)c2cc1OC)-c1cc2c(cc1C3=O)OCO2`, the growth with DU-145 prostate was 78.4%; in the experiment with K-562 leukemia, 81.2%; with MALME-3M melanoma, 89.5%; with MDA-MB-231 breast, 43.6%; in the experiment on RXF 393 renal, 68.2%; with SF-268 CNS it was 50.5%. In addition, the growth in the experiment with SF-295 CNS was 46.7%; with SF-539 CNS, -55.5% (active); in the experiment with M14 melanoma, 60.9%; in the experiment with HCT-15 colon, 71.5%; with HT29 colon, 39.7%; in the experiment on SNB-75 CNS it was 60.1%. Further, the growth with SNB-19 CNS is 59.6%; in the experiment on U251 CNS, 35.5%; in the experiment on SK-MEL-5 melanoma, 57.7%; with UACC-62 melanoma it was -25.6% (active); with SK-MEL-28 melanoma, 107%.
